In the library only some 12% were active in any assay of this set; here they are far more common.
PLK1 PBD block: PLK1 (human) polo-box domain binding inhibition | P53350 | Plk1 PBD binding of FITC phosphopeptide, fluorescence polarization | Potency, µM, for the others: max response, negative = inhibition, hits mostly inhibitors | 2.8% of 360,000 active | AID 720504; also: series mostly up to about 57 µM; % is scaled to controls: 0 for no effect and ±100 for the full control effect; nearly all actives have a fitted effect of over 65% in size
Target sequence (P53350 whole entry, looked up, the tested form may be a part): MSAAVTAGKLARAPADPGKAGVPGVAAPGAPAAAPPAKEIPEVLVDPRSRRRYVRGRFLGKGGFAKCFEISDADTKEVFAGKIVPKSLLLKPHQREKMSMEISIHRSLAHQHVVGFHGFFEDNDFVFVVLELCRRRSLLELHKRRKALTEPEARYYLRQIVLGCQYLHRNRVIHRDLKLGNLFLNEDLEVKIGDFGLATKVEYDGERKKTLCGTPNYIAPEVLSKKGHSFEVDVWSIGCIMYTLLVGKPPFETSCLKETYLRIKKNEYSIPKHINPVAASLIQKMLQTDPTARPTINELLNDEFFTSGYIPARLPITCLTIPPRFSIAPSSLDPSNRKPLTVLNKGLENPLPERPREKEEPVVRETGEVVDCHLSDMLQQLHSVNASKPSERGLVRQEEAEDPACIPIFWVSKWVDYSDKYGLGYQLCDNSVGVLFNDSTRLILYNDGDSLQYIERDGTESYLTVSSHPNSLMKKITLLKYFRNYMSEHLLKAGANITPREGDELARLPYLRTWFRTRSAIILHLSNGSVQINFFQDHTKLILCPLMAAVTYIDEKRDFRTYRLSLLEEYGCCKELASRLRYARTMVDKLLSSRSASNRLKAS
Sfp PPTase inh: inhibitors of Bacillus subtilis Sfp phosphopantetheinyl transferase; Q9F4F7; Biochemical Sfp PPTase activity, qHTS; Potency, µM, for the others: largest response in the series, negative = inhibition, actives largely listed as inhibitors; 3.5% of 310,000 active;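 also: the enzyme is Sfp with the accession as filed and its product quenches rhodamine fluorescence; 0% = enzyme reaction without inhibitor and -100% = no enzyme wells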
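Sfp 15 nM + cpd, 15 min RT; start w/ rhodamine-CoA 5 uM, BHQ-2-YbbR 12.5 uM (final); 50 mM Hepes pH 7.6, 10 mM MgCl2, 0.01% NP-40, 0.01% BSA; read 525/598 nm at 0 and 30 min.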
G9a block: blocks human histone lysine methyltransferase G9a | G9a H3K9 monomethylation, AlphaScreen, 2 h | Potency, µM (titrated, usually from 102 µM), without a hit: at the top dose activity, negative = inhibition, hits mostly inhibitors | 8.8% of 350,000 active | AID 504332; also: % is scaled to controls: 0 for no effect and ±100 for the full control effect; nearly all actives have a fitted effect of over 75% in size
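Signal arises when biotinylated H3K9 peptide, once monomethylated, bridges streptavidin donor and antibody-captured acceptor beads. Enzyme at 20 nM was preincubated 15 min with test compounds; peptide 500 nM and SAM 20 uM then reacted for 2 h.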
JMJD2A Tudor inh: blocks the human JMJD2A Tudor domain | Potency, µM (doses to about 114 µM), for inactives: top-dose activity change, negative = inhibition, usual class: inhibitors | AlphaScreen JMJD2A-Tudor / H3K4me3 peptide binding | 4.4% of 390,000 active | O75164; also: % is scaled to controls: 0 for no effect and ±100 for the full control effect; nearly all actives have a fitted effect of over 50% in size
HP1b chromo inh: inhibitors of HP1-beta chromodomain binding to methylated histone tails. P83916. AlphaScreen HP1-beta / biotin-H3K9me3 peptide binding. Potency, µM (doses to about 114 µM), for inactives: at the top dose activity change, negative = inhibition, hits mostly inhibitors. 0.56% of 390,000 active. AID 540317; also: nearly all actives have a fitted effect of over 70% in size
Target sequence (P83916 whole entry, looked up): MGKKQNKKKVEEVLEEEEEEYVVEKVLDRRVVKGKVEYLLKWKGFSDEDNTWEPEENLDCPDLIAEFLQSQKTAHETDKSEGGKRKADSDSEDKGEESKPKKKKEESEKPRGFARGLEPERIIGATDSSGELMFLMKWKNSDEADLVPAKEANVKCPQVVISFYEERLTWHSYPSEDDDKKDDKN
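HP1-beta protein (50 nM final) preincubated 30 min at room temperature with biotinylated H3(1-18)K9me3 peptide (50 nM) in PBS pH 7.4, 0.01% Tween-20, then compound added for 30 min. AlphaScreen streptavidin donor/nickel chelate acceptor beads (10 ug/mL final), 30 min dark, luminescence read.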
BAZ2B inh: blocks human BAZ2B. Q9UIF8. AlphaScreen BAZ2B-H3K14Ac peptide displacement. Potency, µM (doses to about 114 µM), inactives show top-dose activity change, negative = inhibition, hits mostly inhibitors. 4.4% of 360,000 active. AID 504333; also: % is scaled to controls: 0 for no effect and ±100 for the full control effect; nearly all actives have a fitted effect of over 60% in size
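AlphaScreen displacement of biotin-H3(5-23)K14Ac peptide (50 nM final) from BAZ2B (50 nM final) in PBS pH 7.4, 0.01% Tween-20; complex preformed 30 min RT, then compounds (top 110 uM) 30 min RT, beads 20 min dark.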
The depositor's hits bear a star; ? = inconclusive; nt = no result shown; ! = not confirmed by another sample; [ ] = another dose, or the depositor's remark. Calls follow the shape of the dose curve; as a rule, active = well fitted curve in the direction sought with a large enough effect; inconclusive = small, poorly fitted or top-dose-only effect, or another doubt; inactive = no such curve, though single readings can be large; an effect the other way counts as inactive or inconclusive. Potency is read from the fitted curve at half-maximal effect.

SMILES	PLK1 PBD block	Sfp PPTase inh	G9a block	JMJD2A Tudor inh	HP1b chromo inh	BAZ2B inh
Cc1onc(-c2ccccc2)c1C(=O)N1CCC(C)(C(=O)O)C1 (centres undefined)	-3.6%	nt	nt	nt	nt	nt
CC1C(=O)N2CCCc3cc(NC(=O)C(=O)NCc4cccnc4)cc1c32 (centres undefined)	-2.3%	nt	-3.1%	-5.5%	25.1%	-6.6%
O=C1NC(=S)NC1=Cc1ccco1	23.8µM*	nt	nt	22.4µM*	35.5µM*	nt
Cc1nc2ccccc2nc1N/N=C/c1ccc(O)cc1	-0.8%	-12.1%	nt	-35.1%	14.4%	?
CC1(C(=O)O)CCCN1C(=O)c1cc2ccccc2s1 (centres undefined)	5.2%	nt	nt	nt	nt	nt
CCN(CCn1cccn1)C(=O)CC1C(=O)NCCN1Cc1ccc(F)c(F)c1 (centres undefined)	6.3%	8.6%	?	8.0%	37.2%	-5.8%
CC(C)(C)c1c(Cl)c(O)c(-c2ccccc2)c(=O)n1-c1ccccc1	-21.0%	-6.3%	nt	50.1µM*	?	17.8µM*
CS(=O)(=O)Nc1cccc(C(=O)CC2(O)C(=O)Nc3ccc(Br)cc32)c1 (centres undefined)	-4.9%	3.1%	-33.5%	3.9%[57.1 µM]	15.7%	-21.2%
O=C(CN1C(=O)CCc2cc(S(=O)(=O)N3CCOCC3)ccc21)NCc1ccc(Cl)cc1	nt	nt	0.1%[12.7 µM]	6.3%	23.3%	-0.9%
Cc1ccc(C)c(NC(=O)c2ncn[nH]2)c1	0.2%	-11.9%	-5.6%	-17.9%	5.0%	?
COc1cccc(NC(=O)[C@H](CC(C)C)NC(=O)[C@@H]2Cc3ccccc3CN2)c1	-15.8%	2.6%	16.6%[0.0925 µM]	79.4µM*	4.2%	?
COc1ccccc1CNCCS(=O)(=O)NN1CCOCC1	10.6µM*	nt	nt	-0.7%	45.2%	nt
C=CCOC(=O)N[C@H](/C(C(=O)OC)=C(\C)NCc1ccccc1)c1ccc(Br)cc1	nt	-9.6%	nt	nt	nt	nt
CCNc1ncc2nc(-c3ccc(F)cc3)c(=O)n(CCC#N)c2n1	nt	1.0%	-2.2%[12.7 µM]	nt	nt	nt
CCOc1ccc(CCNC(=O)COC(=O)/C=C/c2ccc(OCC#N)c(OC)c2)cc1OCC	-7.1%	-0.6%	20.2%[59 µM]	1.0%	27.3%	6.7%
COC(=O)c1cc(S(=O)(=O)N2CCCCC2)ccc1N1CCOCC1	-0.9%	nt	50.1µM*	-6.2%	22.9%	4.3%
Cc1csc(NC(=O)CSc2[nH]c(=O)ncc2C)n1	-9.8%	nt	5.6%	-11.6%	30.4%	-11.1%
Cc1c(NC(=S)N/C(=N/S(=O)(=O)c2ccc(Cl)cc2)c2ccccc2)c(=O)n(-c2ccccc2)n1C	-12.9%	35.5µM*	?	2.8%	11.2%	26.1%
Cc1ccc2nc(SCC(=O)NCc3ccco3)c(C)cc2c1	-15.1%	-14.8%	0.5%	-28.5%	10.3%	-38.3%
CC1CCCCC1NC(=O)CCN1C(=O)C2C3C=CC(C3)C2C1=O (centres undefined)	-17.7%	10.2%	15.3%	-13.1%	27.0%	-12.6%[57.1 µM]
Cc1nn(C(C)c2n[nH]c(=S)n2-c2cccc(Cl)c2)c(C)c1[N+](=O)[O-] (centres undefined)	-11.0%	-5.3%	3.55µM*	?	1.4%	7.0%
C[n+]1ccccc1/C=N/O	2.5%	11.2%	-32.7%[2.33 µM]	35.5µM*!	59.5%	-13.6%
CCOc1ccc(C(C(=O)NC2CCCC2)N(C(=O)c2snc(C(N)=O)c2N)c2cccc(O)c2)cc1 (centres undefined)	-0.2%	20.0%	3.5%[59 µM]	-12.4%	18.7%	-22.9%
O=C1/C(=C\c2ccco2)SC(=S)N1c1ccccc1	-10.3%	?	50.1µM*	-23.5%	?	?
O=CN/C=C/c1cc(O)ccc1O	?	14.1µM*	1.41µM*	3.16µM*	?	79.4µM*
SMILES	PLK1 PBD block	Sfp PPTase inh	G9a block	JMJD2A Tudor inh	HP1b chromo inh	BAZ2B inh
CCN=c1scc(-c2ccccc2)n1/N=C/c1ccccn1	-10.5%	-22.2%	?	28.2µM*	?	14.1µM*
CN(Cc1ccon1)C(=O)CC1C(=O)NCCN1Cc1ccc(F)c(F)c1 (centres undefined)	-20.4%	3.6%	nt	-5.6%	16.7%	-0.8%
Cc1sc(-c2cccnc2)nc1OC(=O)C1CC1	?	?	20µM*	-2.3%	25.9%	-24.4%
CCN(CC)S(=O)(=O)c1cccc(C(=O)c2c(C)cc3ccccn23)c1	1.9%	-9.5%	19.5%[59 µM]	-15.0%	49.6%	-2.3%
CC(=O)OCCCn1c(C)[n+](C)c2cc(Cl)c(Cl)cc21	-12.4%	0.7%	31.6µM*	31.6µM*	-28.4%	-30.3%
O=C1C(=C(O)c2ccccc2)C(=O)c2ccccc21	-9.6%	-14.6%	?	89.1µM*	-1.0%	-5.5%
C[N+]1=C(/C=C/Nc2ccccc2Cl)C(C)(C)c2ccccc21	-11.5%	-15.4%	7.94µM*	?	-21.3%	-34.3%
COC(=O)c1c(NC(C)=O)sc(Cc2ccccc2)c1C	-10.1%	-19.2%	20.2%	7.9%	31.5%	0.2%
Cc1noc(C)c1CSc1ccc2ccccc2n1	-2.0%	79.4µM*	63.9%[59 µM]	84.8%	102.0%	122.6%
Cc1ccc2[nH]c3c(c2c1)CN(C(=O)CN1CCN(Cc2ccc4c(c2)OCO4)CC1)CC3	-11.6%	-17.1%	?	50.1µM*	?	-67.4%
CCOc1ccc(Cl)cc1C1CC(=O)Nc2cc(OC)c(OC)c(OC)c21 (centres undefined)	nt	nt	3.2%[59 µM]	-7.5%	14.3%	2.9%
COc1ccc(S(=O)(=O)N(CC(=O)NC2CC3CCC2C3)c2ccccc2OC)cc1 (centres undefined)	26.7µM*	10.3%	-6.4%	?	-5.7%	-0.2%
CC(C)=CCCC1(C)C=Cc2c(c(C)cc3c2[nH]c2cc(O)ccc23)O1 (centres undefined)	-2.5%	31.7%	?	44.7µM*	-39.7%	44.7µM*
Cc1ccc(-c2nc(-c3cccnc3)sc2CC(=O)Nc2ccc3nc(C)sc3c2)cc1	0.0%	-11.8%	-16.2%[59 µM]	-25.2%	22.5%	-1.3%
O=C1c2ccccc2C(=O)C12OC2c1cccc2ccccc12 (centres undefined)	?	28.2µM*	6.31µM*	-24.2%	12.2%	1.2%
CCc1nc(N2CCCC(C)C2)c2oc3ccccc3c2n1 (centres undefined)	15µM*	44.7µM*	?	20µM*	63.2%	56.9%
CCCC(=O)Nc1ccc2c(c1)nc1n2CCN(C2CCCCC2)C1	?	25.3%	12.6µM*	?	-4.7%	-29.2%
CCC(CC)N1CCN(C(=O)c2cccc(Cl)c2)CC1	-8.7%	-15.5%	7.94µM*	20µM*	?	56.2µM*
COc1ccccc1CNC(=O)Cc1c[nH]c2ccccc12	-3.1%	17.4%	-5.3%	-21.6%	-6.5%	-12.2%
Oc1ccc(/C=N/Nc2ccccc2)cc1	-23.5%	4.1%	25.1µM*	22.4µM*	?	-24.8%

Source: PubChem BioAssay (National Center for Advancing Translational Sciences (NCATS))
